Screening results (PubChem BioAssay)
HT1080 IDH1KD tx: toxicity to HT-1080 IDH1 knockdown cells (counter line). HT-1080 IDH1 knockdown viability, ATP luminescence, 48 h. Potency, µM (top dose mostly 46.1 µM), for the others: top-dose activity, negative = toxicity, actives largely listed as cytotoxic. 2% of 360,000 active. AID 686971;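 further: 0% = DMSO wells and -100% = cell-free medium wells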
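Luminescent ATP read-out (CellTiter-Glo, 10 min at room temperature) after 48 h compound exposure at 37 °C gave viability of IDH1-knockdown HT-1080 cells. Activity was normalised to DMSO and cell-free wells, then fitted as concentration-response curves.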
HepG2 tox: counter-screen for TGF-b inhibitors: cytotoxicity in HepG2 cells | AID 588856 | Potency, µM (doses to about 46.1 µM), for inactives: at the top dose activity change, negative = cytotoxicity, most hits filed as cytotoxic | HepG2 CAGA-GFP viability, ATP luminescence, 18 h | 0.76% of 410,000 active
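HepG2 CAGA-GFP cells (1000/well, DMEM with 1% FBS) received compound, then TGF-beta at 500 pg/mL final, and were incubated 18 hours at 37 degrees C. Viability was read by CellTiter-Glo luminescence. Media-only wells were set as complete cell-killing and DMSO as no toxicity.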
HT1080-NT tox: kills 2HG-producing HT-1080-NT fibrosarcoma cells. HT-1080-NT fibrosarcoma viability, CellTiter-Glo ATP luminescence, 48 h. Potency, µM (highest dose often 46.1 µM), without a hit: at the top dose activity, negative = less viability, most hits filed as cytotoxic. 1.6% of 360,000 active;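 further: NT is the 2HG producing partner of a matched IDH1 knockdown line; 0% = DMSO-treated cells and -100% = media-only wells without cells; nearly all actives have a fitted effect of over 55% in size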
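Viability by CellTiter-Glo luminescence after 48 h compound exposure at 37C of HT-1080-NT cells (750/well, RPMI, 5% FBS). % activity scaled between DMSO wells and medium-only wells, then curve-fitted and categorized by curve class.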
ATXN viability: reduces viability in counter-screen for ATXN expression inhibitors; S2 cells (HEK-293 line with an ATXN2-luciferase reporter) viability, CellTiter-Fluor protease fluorescence, 24 h; AID 651635; 0.49% of 400,000 active; Potency, µM (series often up to 56.7 µM), hits mostly cytotoxic; further: nearly all actives have a fitted effect of over 40% in size
ATXN2 expr inh: ATXN2 expression inhibition; 0.72% of 360,000 active; Potency, µM (series often up to 57 µM), for inactives: top-dose activity change, negative = inhibition, actives largely listed as inhibitors; AID 1745845; HEK-293 ATXN2-luciferase reporter, luminescence, 24 h; further: on the % scale 0 is the no-effect control and ±100 the full control effect; nearly all actives have a fitted effect of over 55% in size
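ATXN2-luciferase reporter cells (luciferase flanked by upstream and downstream ATXN2 gene portions) were treated 24 h at 37 °C with compounds at up to 57 uM. SteadyGlo luminescence gave expression; GF-AFC fluorescence gave viability.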
TGFb inhibitor: TGF-b pathway inhibition | HepG2 CAGA-GFP TGF-b/SMAD3 reporter, GFP fluorescence, 18 h; TGF-beta stimulated, 500 pg/mL final | Potency, µM (series often up to 46.1 µM), inactives show at the top dose activity, negative = inhibition, actives largely listed as inhibitors | 1.2% of 410,000 active; further: on the % scale 0 is the no-effect control and ±100 the full control effect; nearly all actives have a fitted effect of over 65% in size
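Using HEPG2 CAGA-GFP reporter cells at 1000 cells/well, we pinned test compounds, stimulated with recombinant TGF-beta (500 pg/mL final) and measured total well GFP after 18 h.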
An asterisk follows results filed as active; i = inactive; ? = inconclusive; . = not tested or not shown. A selection: hits, their analogues and other compounds. The true share with any hit is near 3.8%. The call rests on the fitted dose curve; in most records, active means well fitted curve in the direction sought with a large enough effect; inconclusive means small, poorly fitted or top-dose-only effect, or another doubt; inactive means no such curve, though single readings can be large; an effect the other way counts as inactive or inconclusive. Potency means the concentration at half of the fitted maximal effect.

SMILES	HT1080 IDH1KD tx	HepG2 tox	HT1080-NT tox	ATXN viability	ATXN2 expr inh	TGFb inhibitor
CCCCN(C)CC(O)Cn1cc(/C=C/C(=O)c2ccc(OC)c(OC)c2)c2ccccc21 (stereo not drawn)	.	-98%	.	.	22µM*	?
CCOc1cccc(CNCCO)c1OCc1ccc(Cl)cc1	-22%	-32%	-23%	i	-17%	-16%
O=S(=O)(c1ccc2c(c1)C(=NO)c1cc(S(=O)(=O)N3CCCCC3)ccc1-2)N1CCCCC1	0.58µM*	1.8µM*	0.37µM*	3.5µM*	3.5µM*	?
Oc1ccc(C[C@@H](CN2CCCC2CN2C(=S)NC[C@@H]2Cc2ccccc2)N2C[C@H](Cc3ccccc3)N(CC3CCCCCC3)C2=S)cc1 (stereo partly drawn)	-15%	.	-3%	i	-4%	.
CC(C)OCc1cc(CN2CCN(c3cccc(C(F)(F)F)c3)CC2)c(O)c2ncccc12	.	-53%	.	.	.	1.6µM*
Cc1cc(C(=O)NNc2ccccc2F)no1	2.6µM*	-4%	5.2µM*	i	-32%	6%
CCC1CN(CCC(=O)N2CCCN(C(=O)c3ccco3)CC2)Cc2cc(OC)ccc2O1 (stereo not drawn)	.	.	.	i	.	.
CC(=O)Nc1nonc1-c1nc2ccccc2n1Cc1ccccc1	12µM*	4%	16µM*	i	0%	39%
Cc1cccc(NC(=O)Cn2nnc(C(=O)NCc3cccs3)c2N)c1C	-14%	18µM*	-18%	i	-7%	1%
CCCSc1nc2cc(OC)c(OC)cc2c(=N)n1CCCN1CCOCC1	?	2%	15µM*	i	?	15%
O=C(N/N=C/c1ccc([N+](=O)[O-])o1)c1ccccc1-n1cccc1	?	-62%	?	?	?	10µM*
Cc1ccc(S(=O)(=O)N2CCCN(C(C)c3nc4ccccc4c(=O)[nH]3)CC2)cc1 (stereo not drawn)	-1%	-41%	-1%	i	.	14µM*
CCc1cccc(CC)c1NC(=O)N1Cc2[nH]nc(NC(=O)c3ccc(N4CCN(C)CC4)cc3)c2C1	.	.	.	.	-1%	.
CN(C(=O)CO)c1c(I)c(C(=O)NCC(O)CO)c(I)c(C(=O)NCC(O)CO)c1I (stereo not drawn)	.	.	.	i	.	.
CC(C)(C)n1ncc2c(=O)n(Cc3ccccc3CS(=O)(=O)c3ccccc3)cnc21	.	-27%	.	.	.	-9%
COc1cc(C(=O)OCC(C)=O)ccc1OCc1c(C)noc1C	18µM*	2%	?	i	-34%	-4%
O=C(NNC(=S)NC1CCCCC1)c1sc2ccccc2c1Cl	?	-50%	?	i	7%	?
Cc1ccc(NC(=O)NNC(=O)Cn2nc(-c3ccccc3)c(-c3ccccc3)c(C#N)c2=O)cc1	5.2µM*	2%	4.6µM*	i	-5%	?
Cc1ccc(C)c2c1c1ccccc1n2C	7%	-24%	10%	i	4%	0%
Cc1ccc(C)c(Cn2c(=O)n(C(C)C)c(=O)c3oc4ccccc4c32)c1	.	-20%	.	.	.	-21%
COc1ccc(NC(=O)c2ccccc2OCC(=O)Nc2ccc(Br)cc2)cc1	.	2%	.	.	.	-8%
CCCCCC(=O)N1C[C@@H](O)[C@H](n2cc(-c3ccc(F)cc3)nn2)C[C@@H]1c1ccc(C)cc1	-11%	-31%	-5%	?	0%	18µM*
CCOC(=O)C1Nc2ccc(C(F)(F)F)cc2C2c3ccccc3CC12 (stereo not drawn)	?	-101%	?	?	25µM*	?
CC(=O)Nc1ccc(CN(C)CC2CCCN(CCc3cccc(C(F)(F)F)c3)C2)cc1 (stereo not drawn)	21µM*	-83%	?	i	-15%	1%
CC(C)(C)C1CCc2onc(C(=O)Nc3ccc4c(c3)OCO4)c2C1 (stereo not drawn)	13µM*	10%	?	i	-14%	-3%
CCC(=O)N1CCc2cc(Br)cc(S(=O)(=O)N3CCN(c4cccc(Cl)c4)CC3)c21	.	-1%	.	i	-2%	-16%
